# Reference: PubChem BioAssay (NCI)
# Compounds without any hit were thinned out: in the full panel of roughly 83,000, 20% have a hit.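 Assay: single dose, 48 h. Readout: percent growth (0 = no net growth; negative = cell death). Active: <10.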 Values without a mark were called inactive. Active and inactive are the calls of the source.
# Key:
# Assay in all cases: NCI-60 one-dose screen, 48 h (100 = growth as untreated, 0 = no growth, -100 = all killed)
# Conditions in all cases: 10 µM unless noted
# [1] = test system: EKVX NSCLC
# [2] = test system: SN12C renal
# [3] = test system: UO-31 renal
# [4] = test system: TK-10 renal
# [5] = test system: ACHN renal
# [6] = test system: CAKI-1 renal
# [7] = test system: A498 renal
# [8] = test system: CCRF-CEM leukemia
# [9] = test system: MOLT-4 leukemia
# [10] = test system: SR leukemia
# [11] = test system: RPMI-8226 leukemia
# [12] = test system: OVCAR-8 ovarian
# [13] = test system: OVCAR-5 ovarian
# [14] = test system: OVCAR-4 ovarian
# [15] = test system: SK-OV-3 ovarian
# [16] = test system: IGROV1 ovarian
# [17] = test system: OVCAR-3 ovarian
# [18] = test system: HS 578T breast
# [19] = test system: NCI/ADR-RES ovarian
# [20] = test system: T-47D breast
Compound,growth [1] [%],growth [2],growth [3],growth [4] [%],growth [5],growth [6],growth [7],growth [8],growth [9],growth [10],growth [11],growth [12],growth [13],growth [14],growth [15] [%],growth [16],growth [17],growth [18],growth [19],growth [20]
COc1ccc2c3c(c(OCCCN(C)C)nc2c1)-c1ccc(Cl)cc1C3=O,21.3,32.6%,-72.3% (active),11.2,-75.5% (active),29.5%,60.9%,-39.7% (active),-17.2% (active),-32.7% (active),-17.3% (active),-38.6% (active),-43.3% (active),-8.75% (active),55.5,30.8%,-46.4% (active),68.7%,7.12% (active),72.7%
O=C1OC(c2ccc(-c3ccccc3)cc2)=C/C1=C/c1cccs1,78.8,80.9%,82.9%,86.8,85.7%,81.7%,97.1%,-27.1% (active),87.3%,91.5%,138%,78.9%,98.5%,65.5%,128,93%,89.2%,98.4%,86.5%,33.6%
Cc1cc(C)n2nc(SCC(=O)Nc3sc4c(c3C(N)=O)CCC4)nc2n1,100,103%,74.1%,125,112%,94.7%,95.7%,102%,109%,144%,148%,112%,97.1%,122%,118,-2.56% (active),123%,121%,102%,109%
O=C1/C(=C/c2ccc3cccc(Cl)c3n2)SC(=S)N1CCc1ccc(O)cc1,83.7,87.1%,39.8%,129,82.6%,51%,58.6%,6.53% (active),48.9%,79%,82.2%,92.3%,106%,96.6%,93.2,47%,75.7%,73.8%,93%,65.5%
C[N+]1(CCC[N+]2(C)C[C@@H]3[C@H](C2)[C@@H]2C=C[C@H]3C2)CCOCC1 (stereo not given in full),118,101%,73.9%,113,90.9%,101%,103%,110%,108%,110%,106%,104%,88.9%,112%,99.3,103%,116%,111%,107%,109%
CCCCC1Nc2nc(SC)n(C)c(=O)c2CN(Cc2ccccc2)C1=O (stereo not given),82.8,93.4%,72.2%,78.3,90.2%,69.3%,117%,87%,120%,285%,67.5%,99.9%,100%,103%,93.8,106%,113%,165%,89.7%,93.2%
COc1ccc(CCN2CCCN3C2=Nc2ccccc2S3(=O)=O)cc1,45,53.7%,53.4%,61.1,51%,46.5%,0.819% (active),19.4%,24.7%,24.5%,29.9%,36.2%,43.4%,54.1%,48.6,50.8%,6.69% (active),39.5%,15.8%,44.7%
NC(N)=N/N=C(/c1ccccc1)c1ccc(Cl)cc1,60.6,68.9%,95.4%,94.1,104%,-17.2% (active),56.5%,125%,125%,50.3%,172%,103%,96%,95.2%,81.2,18.7%,5.42% (active),-22.5% (active),82.6%,64.5%
O=C1CCCN1C1CCN(Cc2cc3ccccc3[nH]c2=O)c2ccccc21 (stereo not given),79,88.3%,52.5%,93.3,89.1%,79.3%,111%,76.4%,68.7%,73.1%,3.19% (active),101%,91.3%,82.6%,93.8,90%,98.8%,98%,97.4%,60.1%
Cc1ccc(NC(=O)Nc2ccc(-c3cccnc3)cc2N2CCC(CO)CC2)cc1,55.5,41%,81.2%,16.5,81.2%,42.2%,-36.2% (active),34.7%,17.6%,17.1%,19.4%,44.2%,43.6%,45%,28.4,63.1%,4.71% (active),10.6%,40%,42.7%
O=C1NCN(CCO)CN1,98.9,96.5%,97.2%,107,104%,92.8%,106%,99.7%,121%,122%,85.6%,99.9%,101%,98.5%,95.4,115%,107%,96.7%,102%,89.9%
O=C(/C=C/c1cccnc1)/C=C/c1cccnc1,43.3,4.41% (active),-81.9% (active),17.3,13%,-20.5% (active),93.1%,-48.4% (active),-22.8% (active),-57.3% (active),-61.1% (active),-25.2% (active),-21.7% (active),20.9%,31,-89.3% (active),-40.9% (active),-16% (active),32.2%,-2.05% (active)
O=C(Cn1ccnc1)NC(c1ccccc1)c1ccccc1,97.5,97%,89.5%,97.5,91.9%,96.7%,67.6%,108%,107%,98.4%,108%,102%,83.5%,105%,114,106%,116%,102%,102%,101%
ClC1C2CC(c3ccccc32)C1Cl (stereo not given),123,102%,108%,108,104%,118%,92.4%,96.8%,101%,106%,97.6%,113%,102%,112%,115,118%,113%,113%,106%,103%
Cc1c(C(N)=O)sc2ncn(CC(=O)Nc3ccc(Cl)cc3)c(=O)c12,104,112%,160%,128,108%,40.6%,126%,121%,112%,85%,101%,105%,85.5%,110%,106,533%,122%,139%,102%,102%
Clc1cc(Cl)c(OCC#CI)cc1Cl,98.8,53.7%,38.4%,69.8,2.93% (active),15.7%,119%,27.8%,41.5%,11.4%,15.2%,72.1%,101%,80%,102,45.3%,-61.5% (active),103%,83.6%,1.86% (active)
